CBX7 AlphaScr: CBX7 inhibition, primary AlphaScreen | normalised signal (fraction of DMSO) (no concentration beside the values) | O95931 | 1.1% of 66,000 active | AlphaScreen His6-CBX7 / biotin-H3K27me3 peptide binding; hits give low values; in the data active = normalised signal below about 0.5
Target sequence (O95931 whole entry, looked up): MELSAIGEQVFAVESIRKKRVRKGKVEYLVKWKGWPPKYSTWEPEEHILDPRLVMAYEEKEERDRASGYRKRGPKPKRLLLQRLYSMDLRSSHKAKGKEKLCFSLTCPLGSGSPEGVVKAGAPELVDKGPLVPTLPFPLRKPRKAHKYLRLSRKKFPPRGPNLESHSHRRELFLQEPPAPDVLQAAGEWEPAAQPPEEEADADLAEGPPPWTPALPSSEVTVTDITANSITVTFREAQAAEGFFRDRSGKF
Active calls of the source: *; ! = repeats disagree. Many of the other results were omitted from the sample, so hits are more common in it than they were.

Results for COc1cc2c(C(=O)Nc3cccc(Cl)c3)cn(CC(C)C)c(=O)c2cc1OC ?
CBX7 AlphaScr: 0.87

What do the screens show for `O=C(NCc1ccccn1)C(=O)Nc1ccc2c(c1)OCO2`?
CBX7 AlphaScr: 0.99

How did CCOc1ccc2nc(N3CCC(C(=O)N4CCN(c5cc(Cl)ccc5C)CC4)CC3)sc2c1 do in these assays?
CBX7 AlphaScr: 0.89

Results for CCOC(CNC(=O)C1CCN(Cc2nc(-c3ccccc3F)oc2C)CC1)OCC ?
CBX7 AlphaScr: 1

How did CC1CCN(Cc2nc(-c3ccccc3)no2)CC1 do in these assays?
CBX7 AlphaScr: 0.91

What do the screens show for `Cc1nc2ccccn2c1-c1csc(Nc2ccc(Br)cc2Br)n1`?
CBX7 AlphaScr: 0.8

How did CCn1cnc2cc(NCc3ccncc3)ccc21 do in these assays?
CBX7 AlphaScr: 0.96

How did COc1ccccc1-c1nnc(NC(=O)c2ccc(S(=O)(=O)N3CCCC(C)C3)cc2)o1 (stereo not drawn) do in these assays?
CBX7 AlphaScr: 0.82

What do the screens show for `Cc1ccc(Cl)c(OCC(O)Cn2cnc3ccccc32)c1` (stereo not drawn)?
CBX7 AlphaScr: 0.68

What do the screens show for `Cc1cccc(CCNC(=O)CC2Sc3ccccc3NC2=O)c1` (stereo not drawn)?
CBX7 AlphaScr: 0.98

How did COc1ccc(-c2noc(CCC(=O)NCCCN3CCc4ccccc4C3)n2)cc1 do in these assays?
CBX7 AlphaScr: 0.91

Results for COc1cccc(-c2nnc(NC(=O)c3ccc(S(=O)(=O)N(C)C)cc3)o2)c1 ?
CBX7 AlphaScr: 0.23*

How did O=C(CSc1nnc(-c2cccnc2)o1)Nc1ccc(Br)cc1 do in these assays?
CBX7 AlphaScr: 1

Results for COCCN1Cc2cccc(C(=O)Nc3ccccc3C)c2C1=O ?
CBX7 AlphaScr: 1.1

How did Cc1nc2sc(C(c3cccs3)N3CCN(c4ccccc4F)CC3)c(O)n2n1 (stereo not drawn) do in these assays?
CBX7 AlphaScr: 1

Results for Cn1c2ccccc2c2c(C(=O)NCc3ccc(F)cc3)cn(C3CCCC3)c(=O)c21 ?
CBX7 AlphaScr: 1.1

What do the screens show for `CCc1nnc(NC(=O)CSc2nnc(Cc3cccn3C)n2-c2ccc(F)cc2)s1`?
CBX7 AlphaScr: 0.94

How did O=C(Cn1nc(Cc2cccnc2)c2ccccc2c1=O)NCCN1CCOCC1 do in these assays?
CBX7 AlphaScr: 0.95

How did COc1ccc(Nc2cc(C(=O)NCCCN(C)Cc3ccccc3)c3ccccc3n2)cc1OC do in these assays?
CBX7 AlphaScr: 0.44*

How did COc1ccc(C2c3c(-c4ccccc4)n[nH]c3C(=O)N2c2ccccc2)cc1 (stereo not drawn) do in these assays?
CBX7 AlphaScr: 0.38*

How did CC1CCN(CCCNC(=O)c2cnc(N3CCN(c4ncccn4)CC3)c3ccccc23)CC1 do in these assays?
CBX7 AlphaScr: 1.1

How did Cc1ccc2c(c1)C(c1ccc(F)cc1)N(C(=O)c1ccc(-c3ccccc3)cc1)CC(=O)N2 (stereo not drawn) do in these assays?
CBX7 AlphaScr: 0.58

What do the screens show for `CCOC(=O)c1c(C)n(-c2ccc(OC)cc2)c2ccc(OCC(N)=O)cc12`?
CBX7 AlphaScr: 0.74

Results for O=C(Nc1ccc(OC(F)(F)F)cc1)c1cnn2c1NC(c1ccco1)CC2C(F)(F)F (stereo not drawn) ?
CBX7 AlphaScr: 1.1

How did COCCNC(=O)C1CC(c2cc(OC)ccc2OC)=NO1 (stereo not drawn) do in these assays?
CBX7 AlphaScr: 1

What do the screens show for `CCOC(=O)c1cnc2ccc(C)cc2c1Nc1ccc(N(C)C)cc1`?
CBX7 AlphaScr: 0.38*

How did O=S(=O)(c1ccccc1)N1CCN(c2ccc3nnc(-c4ccccc4)n3n2)CC1 do in these assays?
CBX7 AlphaScr: 0.1*

What do the screens show for `CCc1nnc(NC(=O)c2ncn[nH]2)s1`?
CBX7 AlphaScr: 0.38*

Results for Cc1nn(Cc2ccccc2)c(C)c1NC(=O)c1cc(-c2ccc(Cl)c(Cl)c2)on1 ?
CBX7 AlphaScr: 0.88

How did CC(=O)C1C(c2cccc([N+](=O)[O-])c2)c2c(noc2C)CC1(C)O (stereo not drawn) do in these assays?
CBX7 AlphaScr: 1.1

How did CCOc1ccc(-n2c(-c3ccc(OC)cc3)cc3c2CC(C)(C)CC3=O)cc1 do in these assays?
CBX7 AlphaScr: 0.4*

How did Cc1nc2c(-c3ccc(Cl)cc3)c[nH]n2c(=O)c1Cc1ccccc1 do in these assays?
CBX7 AlphaScr: 0.93

How did Cc1oc(-c2ccccc2F)nc1CN1CCC(C(=O)NC(C)CCc2ccccc2)CC1 (stereo not drawn) do in these assays?
CBX7 AlphaScr: 1.1

What do the screens show for `Oc1cccc2ccc(Nc3ccccn3)nc12`?
CBX7 AlphaScr: 0.0087*

Results for CCOc1ccc(N2CC(C(=O)NCCOC)CC2=O)cc1 (stereo not drawn) ?
CBX7 AlphaScr: 0.96

Results for O=C(CSc1nnc(CNC(=O)c2c(F)cccc2Cl)o1)Nc1ccccc1 ?
CBX7 AlphaScr: 0.91

Results for CC(=O)Nc1ccc(C(=O)CSc2n[nH]c(-c3ccncc3)n2)cc1 ?
CBX7 AlphaScr: 0.66

What do the screens show for `CCN(CCCNC(=O)CCN1C(=O)COc2ccccc21)c1cccc(C)c1`?
CBX7 AlphaScr: 0.93

What do the screens show for `CCOCCCNC(=O)c1csc2c1CCCCC2`?
CBX7 AlphaScr: 1.1

What do the screens show for `c1ccc(-c2nnc3sc(-c4ccccn4)nn23)cc1`?
CBX7 AlphaScr: 0.8

How did CC(C)N(Cc1ccccc1)C(=O)C1CCN(C(=O)c2cnn(-c3ccccc3)c2-n2cccc2)CC1 do in these assays?
CBX7 AlphaScr: 1

Results for COc1cc(S(=O)(=O)NCCc2c(C)[nH]c3ccc(F)cc23)c(C)cc1C ?
CBX7 AlphaScr: 0.91

What do the screens show for `Cc1ccccc1-c1nc(C(=O)NC2CC2)c(C)o1`?
CBX7 AlphaScr: 1.1

How did O=C(CN1CCCCC1)Nc1c2c(nc3ccccc13)N(c1cccc(Cl)c1)CC2 do in these assays?
CBX7 AlphaScr: 1

Results for COc1ccc(-n2nc3c(c2NC(=O)c2ccc(C)c(C)c2)CS(=O)(=O)C3)cc1 ?
CBX7 AlphaScr: 0.87

How did O=C(CCCN1Cc2ccccc2C1)Nc1c2c(nc3c1CCC3)CCCC2 do in these assays?
CBX7 AlphaScr: 1

Results for COC(=O)c1c[nH]n2c(=O)c(Cc3ccccc3F)c(C)nc12 ?
CBX7 AlphaScr: 1.2

How did Cc1ccc(NC(=O)Cn2nc(Cc3ccncc3)c3ccccc3c2=O)nc1 do in these assays?
CBX7 AlphaScr: 1

Results for COc1ccc(Cl)cc1S(=O)(=O)NCCc1c(C)[nH]c2ccc(F)cc12 ?
CBX7 AlphaScr: 0.92

How did N#Cc1nc(COc2ccc(Cl)cc2)oc1NCc1cccnc1 do in these assays?
CBX7 AlphaScr: 0.97

What do the screens show for `Cc1ccc(-n2cc(C(=O)Nc3ccc(C(C)C)cc3)c3ccccc3c2=O)cc1C`?
CBX7 AlphaScr: 0.88

What do the screens show for `COC(=O)c1c[nH]n2c(=O)c(Cc3ccc(C)cc3)c(C)nc12`?
CBX7 AlphaScr: 1.2

Results for Cc1onc(-c2ccccc2)c1C(=O)Nc1ccc(S(=O)(=O)Nc2nccs2)cc1 ?
CBX7 AlphaScr: 0.92

What do the screens show for `Cc1ccccc1-c1nc(CS(=O)(=O)CC(=O)N2CCC(Cc3ccccc3)CC2)c(C)o1`?
CBX7 AlphaScr: 0.49*

Results for COc1ccc(Cl)cc1S(=O)(=O)NCCc1c(C)[nH]c2ccc(C)cc12 ?
CBX7 AlphaScr: 0.48*

Results for O=C(NC1CCCCC1)c1cc(-c2ccncc2)nc2ccccc12 ?
CBX7 AlphaScr: 0.98

How did Cc1ccccc1Nc1nc(-c2sc(N)nc2C)cs1 do in these assays?
CBX7 AlphaScr: 0.66

What do the screens show for `c1ccc(-c2nnc3ccc(N4CCCC4)nn23)cc1`?
CBX7 AlphaScr: 0.94

Results for CCCC(=O)NC(c1ccc(C(C)C)cc1)c1cc(Cl)c2cccnc2c1O (stereo not drawn) ?
CBX7 AlphaScr: 0.82

How did COc1ccc(C2C(C(=O)Nc3ccc(F)cc3)c3ccccc3C(=O)N2C)cc1 (stereo not drawn) do in these assays?
CBX7 AlphaScr: 1.1

Results for CC(C)Cc1ccc(-c2csc(Nc3ccc4c(c3)OCO4)n2)cc1 ?
CBX7 AlphaScr: 0.19*!

Bioassay records deposited in PubChem BioAssay by Bradner/Qi Labs at DFCI.
